From paper PMC5540273 (PLoS ONE, 2017) come the findings set out here.
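Also: KINOMEscan kinase panel screen.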

The first test has as its system PRKCI. Conditions: concentration: 1 μM, replicates: in singlicate; n = 1.
As to `CSc1ccc(-c2cc3ncnc(SCC(=O)O)c3s2)cc1`, the “%Inh” value is 0%.

Consider `CCc1nc(-c2cccc(C)c2)c(-c2ccnc(NCc3ccccc3)c2)s1`, for which the “%Inh” value stood at 0%.

In the case of `COCCNC(=O)c1ccc(-c2cc(C(=O)NC3CC3)cc(F)c2C)cc1` [GW868318], the “%Inh” value came out at 9%.

Turning to `COc1ccc(COc2cc(-n3cnc4ccccc43)sc2C(N)=O)cc1` [GSK1024304], the “%Inh” value was 0%.

Consider `COc1cc2ncn(-c3cc(OCc4sccc4Cl)c(C(N)=O)s3)c2cc1OC` [GSK448459], for which the “%Inh” value is 10%.

With `O=C(NCCNc1ccnc(Nc2ccc(F)cc2)n1)c1cc2ccccc2s1` [GSK1379874], the “%Inh” value worked out at 0%.

Take `Cc1cccc(-c2nc(Nc3ccc4ncsc4c3)c3ccccc3n2)n1` [GW867588]: the “%Inh” value came out at 14%.

As for `c1ccc(-c2n[nH]cc2-c2ccnc3ccccc23)nc1` [GW271431], the “%Inh” value came to 0%.

In the case of `O=C(NCCNc1ccnc(Nc2ccc(F)cc2)n1)Nc1ccccc1F` [GSK1379880], the “%Inh” value worked out at 25%.

On to `Cc1nnc(-c2ccc3occ(-c4ccc(C(C)O)cc4)c3c2)o1` (stereo not drawn), for which the “%Inh” value is recorded as 12%.

On to `NS(=O)(=O)c1cccc(-c2ccc3nccc(-c4cccc(S(N)(=O)=O)c4)c3c2)c1` [GW867253], for which the “%Inh” value is listed as 0%.

On to `CCCCCc1nc2c(N)ncnc2n1CCCCC` [SKF-97255], for which the “%Inh” value amounted to 8%.

For the compound `Cl.Oc1cccc(Nc2ccnc3cc(-c4ccncc4)ccc23)c1` [GW494601], the “%Inh” value came out at 22%.

On to `Fc1ccc(-c2ncn(CCCN3CCOCC3)c2-c2cccnc2)cc1` [SB-211743], for which the “%Inh” value is on record as 23%.

With `Cc1ccc(C(=O)NCC(N)=O)cc1-n1c(C)cc(OCc2ccc(F)cc2F)c(Br)c1=O`, the “%Inh” value was found to be 36%.

On to `NS(=O)(=O)CCc1cccc(Nc2nccc(-c3c(-c4cccc(NC(=O)c5c(F)cccc5F)c4)nn4ccccc34)n2)c1` [GSK336735], for which the “%Inh” value turned out to be 11%.

For `COC(=O)Nc1nc2cc(Oc3ccc(NC(=O)Nc4cc(F)ccc4F)cc3)ccc2[nH]1.Cl` [GW701424], the “%Inh” value is recorded as 0%.

For `Cc1cn2c(=O)cc(N3CCOCC3)nc2n1Cc1cccc(Cl)c1Cl` [GSK2334006], the “%Inh” value is 31%.

For the compound `N#Cc1c(N2CCOCC2)sc(-c2ccn[nH]2)c1-c1ccc(Cl)cc1`, the “%Inh” value stood at 1%.

With `Cc1cccc(Cn2ccn3c(=O)cc(N4CCOCC4)nc23)c1` [GSK2297542], the “%Inh” value was determined as 14%.

With `COc1ccc(CNC(=O)NC2CCN(c3ccnc(Nc4ccc(OC)cc4)n3)C2)cc1` (stereo not drawn) [GSK1379727], the “%Inh” value amounted to 12%.

Regarding `c1ccc(-c2cc(-c3c[nH]nc3-c3ccccn3)ccn2)cc1` [GW576604], the “%Inh” value is 23%.

As for `COc1cc2c(cc1OCCN1CCN(C)CC1)ncc1c3ccc(C#N)cc3[nH]c21`, the “%Inh” value was 22%.

As to `COc1ccc(Nc2nccc(N3CCC(NC(=O)Nc4cccc(C(C)=O)c4)C3)n2)cc1` (stereo not drawn) [GSK1379731], the “%Inh” value turned out to be 18%.

On to `Cc1ccc(NC(=O)c2ccnc(N3CCN(C)CC3)c2)cc1-c1ccc(C(=O)NCC2CC2)cc1` [GW775604], for which the “%Inh” value was determined as 0%.

In the case of `Cc1c(Cn2c(C)nn3c(=O)cc(N4CCOC(C)C4)nc23)cccc1C(F)(F)F` (stereo not drawn) [GSK2344444], the “%Inh” value worked out at 0%.

Consider `O=C(NCCCN1CCOCC1)c1cccc(Nc2nccc(Nc3ccc(Oc4ccccc4)cc3)n2)c1` [GW663929], for which the “%Inh” value is reported as 12%.

Take `Nc1nc(-c2ccc3c(N)n[nH]c3c2)cc(N2CCCC2)n1` [GSK2227430]: the “%Inh” value is 0%.

Take `Nc1nccc(-c2c(-c3ccc(F)cc3)ncn2C2CCN(CC(F)(F)F)CC2)n1` [SB-236560]: the “%Inh” value came to 14%.

In the case of `COc1ccc(S(=O)(=O)NC2CCN(c3cc(C)nc(Nc4cccc(C#N)c4)n3)CC2)cc1.O=C(O)C(F)(F)F` [GSK1653539], the “%Inh” value was 3%.

Take `CN(C1=C(c2ccccc2)C(=O)NC1=O)c1ccccc1` [SB-334860]: the “%Inh” value came to 33%.

Turning to `CN1c2ccc(CNc3ccc(F)cc3)cc2-c2c(cnn2C)S1(=O)=O`, the “%Inh” value stood at 0%.

For the compound `COc1cc(Nc2nccc(N3CCC(NC(=O)c4cccc(NC(C)=O)c4)C3)n2)cc(OC)c1OC` (stereo not drawn) [GSK1379754], the “%Inh” value came out at 0%.

For a further test, the system named is PRKCQ. Conditions: concentration: 1 μM, replicates: in singlicate; n = 1.
Turning to `CSc1ccc(-c2cc3ncnc(SCC(=O)O)c3s2)cc1`, the “%Inh” value is recorded as 0%.

`CCc1nc(-c2cccc(C)c2)c(-c2ccnc(NCc3ccccc3)c2)s1`: the “%Inh” value is on record as 31%.

Consider `COCCNC(=O)c1ccc(-c2cc(C(=O)NC3CC3)cc(F)c2C)cc1` [GW868318], for which the “%Inh” value came out at 2%.

In the case of `COc1ccc(COc2cc(-n3cnc4ccccc43)sc2C(N)=O)cc1` [GSK1024304], the “%Inh” value is reported as 32%.

Turning to `COc1cc2ncn(-c3cc(OCc4sccc4Cl)c(C(N)=O)s3)c2cc1OC` [GSK448459], the “%Inh” value is listed as 0%.

Turning to `O=C(NCCNc1ccnc(Nc2ccc(F)cc2)n1)c1cc2ccccc2s1` [GSK1379874], the “%Inh” value worked out at 0%.

`Cc1cccc(-c2nc(Nc3ccc4ncsc4c3)c3ccccc3n2)n1` [GW867588]: the “%Inh” value is recorded as 5%.

For `c1ccc(-c2n[nH]cc2-c2ccnc3ccccc23)nc1` [GW271431], the “%Inh” value amounted to 0%.

In the case of `O=C(NCCNc1ccnc(Nc2ccc(F)cc2)n1)Nc1ccccc1F` [GSK1379880], the “%Inh” value was 0%.

For the compound `Cc1nnc(-c2ccc3occ(-c4ccc(C(C)O)cc4)c3c2)o1` (stereo not drawn), the “%Inh” value came out at 5%.

Take `NS(=O)(=O)c1cccc(-c2ccc3nccc(-c4cccc(S(N)(=O)=O)c4)c3c2)c1` [GW867253]: the “%Inh” value is listed as 0%.

As to `CCCCCc1nc2c(N)ncnc2n1CCCCC` [SKF-97255], the “%Inh” value is 0%.

`Cl.Oc1cccc(Nc2ccnc3cc(-c4ccncc4)ccc23)c1` [GW494601]: the “%Inh” value was 0%.

In the case of `Fc1ccc(-c2ncn(CCCN3CCOCC3)c2-c2cccnc2)cc1` [SB-211743], the “%Inh” value is given as 0%.

As for `Cc1ccc(C(=O)NCC(N)=O)cc1-n1c(C)cc(OCc2ccc(F)cc2F)c(Br)c1=O`, the “%Inh” value is 26%.

Turning to `NS(=O)(=O)CCc1cccc(Nc2nccc(-c3c(-c4cccc(NC(=O)c5c(F)cccc5F)c4)nn4ccccc34)n2)c1` [GSK336735], the “%Inh” value is listed as 55%.

Turning to `COC(=O)Nc1nc2cc(Oc3ccc(NC(=O)Nc4cc(F)ccc4F)cc3)ccc2[nH]1.Cl` [GW701424], the “%Inh” value came to 0%.

Take `Cc1cn2c(=O)cc(N3CCOCC3)nc2n1Cc1cccc(Cl)c1Cl` [GSK2334006]: the “%Inh” value worked out at 28%.

For `N#Cc1c(N2CCOCC2)sc(-c2ccn[nH]2)c1-c1ccc(Cl)cc1`, the “%Inh” value is reported as 11%.

Consider `Cc1cccc(Cn2ccn3c(=O)cc(N4CCOCC4)nc23)c1` [GSK2297542], for which the “%Inh” value turned out to be 28%.

Turning to `COc1ccc(CNC(=O)NC2CCN(c3ccnc(Nc4ccc(OC)cc4)n3)C2)cc1` (stereo not drawn) [GSK1379727], the “%Inh” value worked out at 0%.

With `c1ccc(-c2cc(-c3c[nH]nc3-c3ccccn3)ccn2)cc1` [GW576604], the “%Inh” value worked out at 0%.

Take `COc1cc2c(cc1OCCN1CCN(C)CC1)ncc1c3ccc(C#N)cc3[nH]c21`: the “%Inh” value is on record as 17%.

Consider `COc1ccc(Nc2nccc(N3CCC(NC(=O)Nc4cccc(C(C)=O)c4)C3)n2)cc1` (stereo not drawn) [GSK1379731], for which the “%Inh” value turned out to be 18%.

As for `Cc1ccc(NC(=O)c2ccnc(N3CCN(C)CC3)c2)cc1-c1ccc(C(=O)NCC2CC2)cc1` [GW775604], the “%Inh” value is 0%.

As for `Cc1c(Cn2c(C)nn3c(=O)cc(N4CCOC(C)C4)nc23)cccc1C(F)(F)F` (stereo not drawn) [GSK2344444], the “%Inh” value was 0%.

For `O=C(NCCCN1CCOCC1)c1cccc(Nc2nccc(Nc3ccc(Oc4ccccc4)cc3)n2)c1` [GW663929], the “%Inh” value was determined as 0%.

For `Nc1nc(-c2ccc3c(N)n[nH]c3c2)cc(N2CCCC2)n1` [GSK2227430], the “%Inh” value was 18%.

For the compound `Nc1nccc(-c2c(-c3ccc(F)cc3)ncn2C2CCN(CC(F)(F)F)CC2)n1` [SB-236560], the “%Inh” value turned out to be 12%.

Take `COc1ccc(S(=O)(=O)NC2CCN(c3cc(C)nc(Nc4cccc(C#N)c4)n3)CC2)cc1.O=C(O)C(F)(F)F` [GSK1653539]: the “%Inh” value is 0%.

For `CN(C1=C(c2ccccc2)C(=O)NC1=O)c1ccccc1` [SB-334860], the “%Inh” value is given as 7%.

For `CN1c2ccc(CNc3ccc(F)cc3)cc2-c2c(cnn2C)S1(=O)=O`, the “%Inh” value is 12%.

With `COc1cc(Nc2nccc(N3CCC(NC(=O)c4cccc(NC(C)=O)c4)C3)n2)cc(OC)c1OC` (stereo not drawn) [GSK1379754], the “%Inh” value is given as 24%.
